Results filed as inconclusive are left out. Calls of active or inactive are those of the source. The calls were made as follows: active = hit-call score of the fitted dose curve at least 0.9, where 1 is the maximum; inconclusive = response in the unintended direction; inactive = score below 0.9.
The molecules below were run against human Colony Stimulating Factor 1 Receptor (CSF1R), CSF1R (gene 1436) (UniProt P07333) (assay: NVS_ENZ_hCSF1R: NovaScreen (NVS) Enzymatic Assay for human Colony Stimulating Factor 1 Receptor (CSF1R) (AID 2283150)).
Procedure: NVS_ENZ_hCSF1R is a biochemical, single-readout assay that uses extracted gene-proteins in a cell-free assay. Measurements were taken 1 hour after chemical dosing in a 384-well plate.NVS_ENZ_hCSF1R is one of one assay component(s) measured or calculated from the NVS_ENZ_hCSF1R assay. It is designed to make measurements of enzyme activity, a form of enzyme reporter, as detected with fluorescence intensity signals by Fluorescence and electrophoretic mobility shift technology.Data from the assay component NVS_ENZ_hCSF1R was analyzed into 1 assay endpoint. This assay endpoint, NVS_ENZ_hCSF1R, was analyzed in the positive analysis fitting direction relative to DMSO as the negative control and baseline of activity. Using a type of enzyme reporter, loss-of-signal activity can be used to understand changes in the enzymatic activity as they relate to the gene CSF1R. Furthermore, this assay endpoint can be referred to as a primary readout, because this assay has produced multiple assay endpoints where this one serves a enzymatic activity function. To generalize the intended target to other relatable targets, this assay endpoint is annotated to the kinase intended target family, where the subfamily is receptor tyrosine kinase.
Binding assays used specific radioligands (tritiated, iodinated) with non-radioactive competitive displacement ligands in agonist or antagonist protocols (as indicated) and various reference compounds and inhibitors to titrate specific binding to receptors and transporters. Most enzyme assays (CYPs, kinases, phosphatases, proteases, HDACs) used recombinant protein and specific substrates (fluorescence mostly, some colorimetric and radioactive) and inhibitors, followed by a biochemical separation of substrate and product. All assays for the biochemical HTS were initially run in duplicate at a single concentration (10 uM for CYP450 assays and 25 uM for all others). Assay-chemical combinations meeting a pre-defined threshold (e.g., 30% inhibition and other criteria defined below) were then run in singleton concentration-response format with maximum concentration of 20 uM for CYPs and 50 uM for all others. Each assay was run with positive and negative controls, and concurrent controls on every plate. The follow-up (secondary) screen tested active chemical-pairs in concentration series, as well as a few additional assays not tested in the primary screen, some selected negative inactives, and several cases re-run in the concentration series for confirmatory purposes.

Chain of human Colony Stimulating Factor 1 Receptor (CSF1R), CSF1R (gene 1436) (P07333 whole entry, looked up): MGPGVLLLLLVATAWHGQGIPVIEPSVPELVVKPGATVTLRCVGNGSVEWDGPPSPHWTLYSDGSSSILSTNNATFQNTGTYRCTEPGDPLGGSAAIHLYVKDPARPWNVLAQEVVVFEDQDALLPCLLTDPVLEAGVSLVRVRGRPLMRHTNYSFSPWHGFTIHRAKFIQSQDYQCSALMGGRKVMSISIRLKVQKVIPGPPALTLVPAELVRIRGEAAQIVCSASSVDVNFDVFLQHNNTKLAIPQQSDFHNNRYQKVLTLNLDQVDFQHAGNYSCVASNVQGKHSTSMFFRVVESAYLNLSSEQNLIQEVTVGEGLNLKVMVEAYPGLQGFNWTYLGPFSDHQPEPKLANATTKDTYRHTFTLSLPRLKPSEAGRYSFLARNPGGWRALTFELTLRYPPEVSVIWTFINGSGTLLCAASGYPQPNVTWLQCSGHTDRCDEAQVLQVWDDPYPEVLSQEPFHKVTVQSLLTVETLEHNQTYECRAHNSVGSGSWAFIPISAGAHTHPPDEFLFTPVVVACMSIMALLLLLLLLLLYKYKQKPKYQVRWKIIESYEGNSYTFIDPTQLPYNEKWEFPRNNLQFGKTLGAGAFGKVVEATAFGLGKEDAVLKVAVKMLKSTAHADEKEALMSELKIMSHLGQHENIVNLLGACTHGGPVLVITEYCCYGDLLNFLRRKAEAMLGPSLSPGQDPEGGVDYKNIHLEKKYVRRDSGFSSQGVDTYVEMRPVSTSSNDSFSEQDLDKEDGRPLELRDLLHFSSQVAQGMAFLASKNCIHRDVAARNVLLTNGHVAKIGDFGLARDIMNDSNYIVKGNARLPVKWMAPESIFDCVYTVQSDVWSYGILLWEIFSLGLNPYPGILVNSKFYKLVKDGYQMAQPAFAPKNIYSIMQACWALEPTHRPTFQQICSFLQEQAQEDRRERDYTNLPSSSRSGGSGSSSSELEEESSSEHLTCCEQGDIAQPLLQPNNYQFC

| Structure (SMILES) | outcome |
| --- | --- |
| Cc1oc2c(NC(=O)c3c(Cl)cccc3Cl)cccc2c1C(C)(C)O | inactive |
| CCCC(=O)OCCC(C)C | inactive |
| C[C@]12CC[C@@H]3c4ccc(O)cc4CC[C@H]3[C@@H]1CC[C@H]2O | inactive |

What follows are molecules tested against human Dual Specificity Protein Phosphatase 3 (DUSP3), DUSP3 (gene 1845) (UniProt P51452) (assay: NVS_ENZ_hDUSP3: NovaScreen (NVS) Enzymatic Assay for human Dual Specificity Protein Phosphatase 3 (DUSP3) (AID 2283152);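 also: phosphatase activity of recombinant human DUSP3 on a fluorogenic substrate without cells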).
How it was run: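 Cell-free assay with recombinant human DUSP3 and fluorogenic substrate, read by fluorescence intensity. Primary screen ran duplicate at 25 uM; actives followed up in concentration series; loss of signal versus DMSO scored.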

Chain of human Dual Specificity Protein Phosphatase 3 (DUSP3), DUSP3 (gene 1845) (P51452 whole entry, looked up): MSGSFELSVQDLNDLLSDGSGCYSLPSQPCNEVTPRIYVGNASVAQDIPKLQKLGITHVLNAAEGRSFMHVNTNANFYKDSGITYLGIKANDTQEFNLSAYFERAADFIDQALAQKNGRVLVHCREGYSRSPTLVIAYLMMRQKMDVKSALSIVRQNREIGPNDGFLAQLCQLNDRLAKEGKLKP

| Structure (SMILES) | AC50 | outcome |
| --- | --- | --- |
| O=C1c2ccccc2C(=O)N1CCc1noc(-c2ccc(CN3CCCCCC3)s2)n1 | 19.9 µM (active) | – |
| Cc1ccc2oc(CN(Cc3ccccc3)C(=O)Nc3c(F)cc(F)cc3F)c(-c3ccc(Cl)cc3)c2c1 | 9.32 µM (active) | – |
| OC12N=C(c3ccccc3)SC1Cc1cc(Cl)ccc12 (stereo not drawn) | 4.92 µM (active) | – |
| CCCCCCCCOc1ccc(C(=O)c2ccccc2)c(O)c1 | – | inactive |
| O=C1CCC(C2CCCCC2)CC1 | 22.2 µM (active) | – |
| Cc1cc(F)ccc1-c1cc(N2CC[C@@H](O)[C@H]2CO)ncc1N(C)C(=O)C(C)(C)c1cc(C(F)(F)F)cc(C(F)(F)F)c1 | 12.3 µM (active) | – |
| Cc1c2ccccc2c(C)c2c1ccc1ccccc12 | – | inactive |

These molecules were tested against human Elastase, ELANE (gene 1991) (UniProt P08246) (assay: NVS_ENZ_hElastase: NovaScreen (NVS) Enzymatic Assay for human Elastase (AID 2283153)).
How it was run: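 Cell-free elastase from human neutrophils, 1.5 h after dosing, activity read by absorbance. Primary screen in duplicate at 25 uM; hits (e.g., 30% inhibition) rerun in singleton concentration-response up to 50 uM, fitted versus DMSO.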

Chain of human Elastase, ELANE (gene 1991) (P08246 whole entry, looked up): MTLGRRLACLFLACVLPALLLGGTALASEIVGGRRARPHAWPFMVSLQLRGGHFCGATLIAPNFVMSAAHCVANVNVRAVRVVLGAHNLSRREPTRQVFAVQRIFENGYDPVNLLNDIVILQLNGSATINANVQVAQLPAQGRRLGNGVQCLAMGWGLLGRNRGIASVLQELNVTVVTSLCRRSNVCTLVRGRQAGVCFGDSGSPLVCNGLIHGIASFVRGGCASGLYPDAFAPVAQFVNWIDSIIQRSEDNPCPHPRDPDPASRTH

| Structure (SMILES) | outcome | AC50 |
| --- | --- | --- |
| O=C1O[C@H]([C@@H](O)CO)C(O)=C1O | inactive | – |
| CC[C@@H]1C[C@H](N(Cc2cc(C(F)(F)F)cc(C(F)(F)F)c2)C(C)=O)c2cc(C(F)(F)F)ccc2N1C(=O)OC(C)C | inactive | – |
| CCCCCCCCCCCO | – | 27.4 µM (active) |
| O=C1CCC(C2CCCCC2)CC1 | – | 10 µM (active) |
| Cc1c2ccccc2c(C)c2c1ccc1ccccc12 | – | 14.3 µM (active) |

What follows are molecules tested against human Esterase Plasma (ES), BCHE (gene 590) (UniProt P06276) (assay: NVS_ENZ_hES: NovaScreen (NVS) Enzymatic Assay for human Esterase Plasma (ES) (AID 2283157)).
How it was run: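 Esterase from human plasma, cell-free, colorimetric absorbance read 0.25 h after dosing. Screened at 25 uM in duplicate, with threshold-passing chemicals run in concentration-response up to 50 uM; loss of signal fitted versus DMSO.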

Chain of human Esterase Plasma (ES), BCHE (gene 590) (P06276 whole entry, looked up): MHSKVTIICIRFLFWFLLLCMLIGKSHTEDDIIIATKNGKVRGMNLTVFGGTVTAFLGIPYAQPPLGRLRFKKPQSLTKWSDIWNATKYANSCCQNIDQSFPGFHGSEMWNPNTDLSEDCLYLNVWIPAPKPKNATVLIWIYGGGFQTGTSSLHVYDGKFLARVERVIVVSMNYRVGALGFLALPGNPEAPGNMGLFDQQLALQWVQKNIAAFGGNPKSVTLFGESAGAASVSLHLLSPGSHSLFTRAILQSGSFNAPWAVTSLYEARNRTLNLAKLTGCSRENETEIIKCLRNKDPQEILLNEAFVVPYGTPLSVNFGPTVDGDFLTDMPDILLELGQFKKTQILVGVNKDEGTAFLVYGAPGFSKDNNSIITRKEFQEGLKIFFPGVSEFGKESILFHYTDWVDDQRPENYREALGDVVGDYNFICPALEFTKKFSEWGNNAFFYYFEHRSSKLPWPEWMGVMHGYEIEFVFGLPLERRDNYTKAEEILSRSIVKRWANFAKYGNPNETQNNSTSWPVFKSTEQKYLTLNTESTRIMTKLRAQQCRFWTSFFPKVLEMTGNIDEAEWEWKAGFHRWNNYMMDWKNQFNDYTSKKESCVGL

| Structure (SMILES) | outcome | AC50 |
| --- | --- | --- |
| c1ccc(C[n+]2cccc3ccccc32)cc1 | inactive | – |
| COc1cccc([C@H](O)C2CCN(CCc3ccc(F)cc3)CC2)c1OC | – | 18.2 µM (active) |
| O=C1c2ccccc2C(=O)N1CCc1noc(-c2ccc(CN3CCCCCC3)s2)n1 | – | 18.2 µM (active) |
| Cc1occc1C(=O)Nc1ccc(C(=O)N2CCC(F)(F)/C(=C\C(=O)N3CCC(N4CCCCC4)CC3)c3ccccc32)cc1 | inactive | – |
| C[C@]12CC[C@@H]3c4ccc(O)cc4CC[C@H]3[C@@H]1CC[C@H]2O | inactive | – |
| Clc1cc(Cl)c2c(c1)N=C1CCCCCN1C2 | – | 13.7 µM (active) |
| Cc1c2ccccc2c(C)c2c1ccc1ccccc12 | inactive | – |

Each molecule was assayed against human Ephrin type-A Receptor 1 (EphA1), EPHA1 (gene 2041) (UniProt P21709) (assay: NVS_ENZ_hEphA1: NovaScreen (NVS) Enzymatic Assay for human Ephrin type-A Receptor 1 (EphA1) (AID 2283158);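 also: activity is signal loss versus DMSO meaning EphA1 kinase inhibition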).
How it was run: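 Biochemical kinase assay run cell-free; 1 h incubation; readout is fluorescence with mobility-shift separation of product. Concentration-response up to 50 uM for actives from a 25 uM screen.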

Chain of human Ephrin type-A Receptor 1 (EphA1), EPHA1 (gene 2041) (P21709 whole entry, looked up): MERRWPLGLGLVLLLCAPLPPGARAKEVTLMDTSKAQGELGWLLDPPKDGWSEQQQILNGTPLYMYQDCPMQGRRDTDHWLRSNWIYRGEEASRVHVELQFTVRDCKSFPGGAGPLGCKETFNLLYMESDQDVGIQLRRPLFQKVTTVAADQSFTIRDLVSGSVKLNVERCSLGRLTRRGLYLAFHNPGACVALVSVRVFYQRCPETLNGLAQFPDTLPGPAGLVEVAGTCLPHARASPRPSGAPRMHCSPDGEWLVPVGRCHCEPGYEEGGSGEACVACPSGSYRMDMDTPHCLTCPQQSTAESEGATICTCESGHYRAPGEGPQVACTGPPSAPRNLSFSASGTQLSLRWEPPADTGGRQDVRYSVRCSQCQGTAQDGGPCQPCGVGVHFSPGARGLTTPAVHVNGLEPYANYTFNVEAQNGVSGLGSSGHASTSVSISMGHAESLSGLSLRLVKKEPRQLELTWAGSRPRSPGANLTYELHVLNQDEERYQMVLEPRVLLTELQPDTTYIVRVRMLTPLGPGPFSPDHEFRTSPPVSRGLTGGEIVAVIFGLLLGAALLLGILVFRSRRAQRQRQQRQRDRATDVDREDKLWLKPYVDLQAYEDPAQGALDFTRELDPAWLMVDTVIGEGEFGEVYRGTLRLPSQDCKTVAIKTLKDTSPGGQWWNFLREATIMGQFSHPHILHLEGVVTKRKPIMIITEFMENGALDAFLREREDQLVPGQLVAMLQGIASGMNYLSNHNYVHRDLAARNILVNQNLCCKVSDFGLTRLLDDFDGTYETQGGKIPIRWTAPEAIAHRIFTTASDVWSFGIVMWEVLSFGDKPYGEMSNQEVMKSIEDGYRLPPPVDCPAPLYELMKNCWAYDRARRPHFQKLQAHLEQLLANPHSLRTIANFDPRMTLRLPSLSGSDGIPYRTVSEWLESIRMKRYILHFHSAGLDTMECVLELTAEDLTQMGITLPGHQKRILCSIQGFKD

| Structure (SMILES) | outcome |
| --- | --- |
| O=C1O[C@H]([C@@H](O)CO)C(O)=C1O | inactive |
| CCCCCc1ccc(N)cc1 | inactive |
| CCCCCCCCN(C)CCCCCCCC | inactive |
| CC1(C)NC(=O)N(c2ccc([N+](=O)[O-])c(C(F)(F)F)c2)C1=O | inactive |
| CC(O)CC(C)(C)O (stereo not drawn) | inactive |
| Clc1cc(Cl)c2c(c1)N=C1CCCCCN1C2 | inactive |
